Measurements reported in PubChem BioAssay.
Active and inactive are the calls of the source.

experiment: CREB reporter modulators under forskolin, primary screen, cell-based, PC12, CRE-LacZ reporter, forskolin-stimulated (AID 1146); settings: luminescence, 4.5 h, higher = more signal, called active from +8 up or from −8 down;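 further: PC12 cells with 6xCRE LacZ reporter stimulated by forskolin 10 µM; beta-galactosidase reporter signal reflecting CREB driven transcription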

z-score, inactive:
CCCNC(=O)[C@@]1(Sc2ccc(C)cc2)CC(=O)N(C2CCCCC2)[C@@H]1c1ccc(CO)cc1I 1.38
COC(=O)C(CC#Cc1ccc2c(c1)[C@]1(C(=O)N2)[C@H](C(=O)Nc2nc3ccccc3s2)[C@H]2C(=O)O[C@H](c3ccccc3)[C@H](c3ccccc3)N2[C@@H]1c1ccc(OCCO)cc1)C(=O)OC -0.856
CC(=O)NCCCC[C@@H]1NC(=O)[C@@H]2C[C@H](C(=O)NCCCCCCN)[C@H](c3cccc(OCCO)c3)N2C1=O -0.556
COc1ccc([Si](C)(C)[C@H]2[C@H](CCO)O[C@@]3(C(=O)N(Cc4ccc(N5C(=O)c6ccccc6Oc6ccccc65)cc4)c4ccccc43)[C@@H]2C)cc1 -0.986
CCCCC=C[C@@H](NC(=O)c1ccccc1)c1ccccc1 1.39
COCCOC(=O)N1C(=O)[C@@]2(c3cc(C#CC4=CCCCC4)ccc31)[C@H](C(=O)N1CCCCCCC1)[C@H]1C(=O)O[C@H](c3ccccc3)[C@H](c3ccccc3)N1[C@@H]2c1ccc(OCCO)cc1 0.463
COCCOC(=O)N1C(=O)[C@@]2(c3cc(C#CCNC(N)=O)ccc31)[C@H](c1ccc(O)cc1)N1[C@H](c3ccccc3)[C@H](c3ccccc3)OC(=O)[C@H]1[C@@H]2C(=O)N1CCN(c2ncccn2)CC1 -0.249
COCCOC(=O)N1C(=O)[C@@]2(c3cc(C#CCCO)ccc31)[C@H](c1ccccc1OCCO)N1[C@H](c3ccccc3)[C@H](c3ccccc3)OC(=O)[C@H]1[C@@H]2C(=O)N1CCCCCCC1 0.481
CC(=O)N1CC(C(O)C2C=CC3C(=O)NC(=O)C3N2Nc2ccc(Cl)cc2Cl)c2ccccc21 (stereo not drawn) -0.584
COc1cc2c(cc1OC)CN(C(=O)[C@@H]1[C@H]3C(=O)O[C@H](c4ccccc4)[C@H](c4ccccc4)N3[C@H](c3ccc(O)cc3)[C@@]13C(=O)Nc1ccc(C#CCCO)cc13)CC2 -0.231
NCCCCCNC(=O)[C@H]1C[C@H]2C(=O)N[C@@H](Cc3ccccc3)C(=O)N2[C@H]1c1ccc(O)cc1 -0.622
CC(C)OC(=O)CC(=O)CC(O)c1ccc([N+](=O)[O-])cc1 (stereo not drawn) 1.59
CCCNC(=O)[C@@]1(C)c2ccccc2C(=O)N(Cc2ccccc2)[C@H]1c1ccc(CO)cc1 -0.163
COC(=O)[C@@]1(Cc2ccc(OC)cc2)[C@H]2c3cc(C(=O)N4CCCC4)n(Cc4cc(C)n(C)n4)c3C[C@H]2CN1C(=O)c1ccccc1 0.543
C=CCC(OC(C)=O)[C@@H]1[C@@H](N(Cc2ccc(-c3cccc(C(F)(F)F)c3)o2)C(=O)c2ccc(C)cc2)c2cc(OCCCO)ccc2N1C(=O)Cc1ccc(OC)cc1 (stereo partly drawn) 0.514
CC(=O)n1cc(C(O)C2C=CC3C(=O)N(c4ccccc4)C(=O)C3N2Nc2ccc(C(C)C)cc2)c2ccccc21 (stereo not drawn) -0.247
C=CCC(OC(C)=O)[C@@H]1[C@@H](N(Cc2ccc(-c3ccccc3)cc2)C(=O)c2ccc(C)cc2)c2cc(OCCCO)ccc2N1C(=O)Cc1ccc2ccccc2c1 (stereo partly drawn) -0.515
COc1cc(C(O)C2C=CC3C(=O)N(Cc4ccccc4)C(=O)C3N2n2cnnc2)cc(OC)c1OC (stereo not drawn) -0.634
COc1ccc(C(=O)Nc2cccc(CN3C(=O)[C@@]4(O[C@@H](CC(=O)N(CCO)Cc5ccccc5)[C@H]([Si](C)(C)c5ccc(OC)cc5)[C@H]4C)c4ccccc43)c2)cc1 -0.76
C=CCC(OC(C)=O)[C@@H]1[C@@H](N(Cc2ccc(-c3cccc(C(F)(F)F)c3)o2)C(=O)Cc2ccc(OC)cc2)c2cc(OCCCO)ccc2N1C(=O)Cc1ccc2ccccc2c1 (stereo partly drawn) 0.376
CO[C@H]1O[C@H](CO)[C@@H](OC(=O)c2ccc(Br)cc2)[C@@H]2OC(=O)[C@H](Cc3ccccc3)C/C=C/C[C@@H](Cc3ccccc3)C(=O)O[C@@H]12 -0.175
O=C(CS)NCCCCCCNC(=O)[C@@H]1C[C@@H]2C(=O)NCC(=O)N2[C@@H]1c1ccc(O)cc1 -1.57
COCCOC(=O)N1C(=O)[C@@]2(c3cc(C#CCNC(N)=O)ccc31)[C@H](c1ccc(OCCO)cc1)N1[C@H](c3ccccc3)[C@H](c3ccccc3)OC(=O)[C@H]1[C@@H]2C(=O)NC[C@H](O)c1ccccc1 -0.567
